Test results taken from PubChem BioAssay AID488890 (Southern Research Specialized Biocontainment Screening …, 2010).
The whole screen tested about 320,000 compounds, of which about 1,300 (0.41%) were called active. Roughly 3% stayed inconclusive and do not appear here. No rule for the calls is given here. Not all results are given here. Entries with a potency or affinity are not part of this list.

Test: growth inhibition of non-replicating M. tuberculosis (AID 488890);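 also: plate controls were DMSO cells for no effect and high antibiotic wells for full effect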
Details: Mycobacterium tuberculosis non-replicating, at 25 µM, stronger effect = higher value

| Compound | inhibition |
| --- | --- |
| N#Cc1ccc(C23CC4(C2)[C@H](CN(Cc2ccc(C(F)(F)F)cc2)[C@@H]4c2ccccc2)C3c2ccccc2)cc1 (some centres not stated) | 19.2% |
| Cc1cc(C)c(NC(=S)N2CCN(c3ccc([N+](=O)[O-])cn3)CC2)cc1C | -3% |
| OC/C(Br)=C(\Br)CO | -3.52% |
| CC(C)(C)NC(=O)c1ccc(NC(=O)C2COc3ccccc3O2)cc1 (configuration not stated) | 45.9% |
| NC(=O)c1ccc(NC(=O)C2COc3ccccc3O2)cc1 (configuration not stated) | 1.12% |
| COc1ccc(OC)c(NC(=O)C2COc3ccccc3O2)c1 (configuration not stated) | 30.6% |
| COc1ccc(CNC(=O)C2COc3ccccc3O2)cc1 (configuration not stated) | 72.5% |
| CCOC(=O)CN1C(=O)N[C@@H](c2ccccc2)C(C(=O)OC)=C1C | -18.9% |
| COCc1ccc(C(=O)N2CCCC(N3CCN(c4ccccc4C)CC3)C2)s1 (configuration not stated) | 20.7% |
| O=C1C2C3C=CC(C3)C2C(=O)N1CC1CCCO1 (configuration not stated) | -0.04% |
| NC(=O)CCn1c(C(=O)c2cc(Cl)c(N)c(Cl)c2)c2ccccc2[n+]1[O-] | 7% |
| O=C(Nc1cccnc1)C1OCCc2ccccc21 (configuration not stated) | -3.68% |
| COCCn1c(SCC(=O)Nc2ccc(S(=O)(=O)N(C)C)cc2)nc2ccccc21 | 0.14% |
| COc1cccc(NC(=O)CCC2CCN(C(=O)C3CC=CCC3)CC2)c1 (configuration not stated) | 6.11% |
| Cc1nc(-c2cccc(S(=O)(=O)N3CCCCC3)c2)cs1 | 3.4% |
| COc1ccccc1NC(=O)c1cc(-c2cc(OC)c(OC)c(OC)c2)nc2ccccc12 | 1.97% |
| COc1ccc(/C(O)=C/C(=O)C(=O)NNC(=O)c2ccccc2)cc1 | 22.9% |
| C/C(=C\C(=O)c1ccc(Br)cc1)NNC(=O)c1ccc(O)cc1 | 67.2% |
| C/C(=C\C(=O)c1ccc(Br)cc1)NCc1ccccc1 | 52.8% |
| COc1ccc(N/C(C)=C/C(=O)c2ccccc2)cc1 | 57.9% |
| CCOc1ccc(N2CC(C(=O)NCCCc3ccccc3)CC2=O)cc1 (configuration not stated) | 24.1% |
| Cc1cccc(NC(=O)Cn2cnc3sc(C)c(S(=O)(=O)N4CCC(C)CC4)c3c2=O)n1 | 7.28% |
| CCN1CCN(c2ccc(S(=O)(=O)N3CCOCC3)cc2NC(=O)c2sccc2C)CC1 | -12.4% |
| CC(=O)c1ccc(N2CCN(S(=O)(=O)c3cccc4nonc34)CC2)cc1 | 10.4% |

| Compound | inhibition |
| --- | --- |
| O=C(O)CSc1ccccn1 | -10.9% |
| O=C(O)CCSc1ccccn1 | -2.61% |
| O=C(c1ccccc1)c1nnc(-c2ccncc2)o1 | 49.9% |
| O=C(c1nnc(-c2ccncc2)o1)c1ccccc1Cl | 72.4% |
| O=C(c1cccc(F)c1)N1CCC2(CC1)NCCc1[nH]cnc12 | -6.44% |
| CN(CC(O)COCc1cccs1)C1CCCCC1 (configuration not stated) | 4.88% |
| c1ccc(-c2cc3c(ccc4nonc43)nn2)cc1 | 21% |
| O=C(O)c1cc(-c2ccccc2)nc2ccccc12 | -4.94% |
| Cc1ccc(NC(=O)CC(C)N2CCCC2)cc1 (configuration not stated) | -3.18% |
| CC(NCC(O)COCc1ccc(Cl)cc1)c1ccccc1 (configuration not stated) | 78.5% |
| NCC(O)COCCC12CC3CC(CC(C3)C1)C2 (configuration not stated) | 8.67% |
| O=C(Nc1nnc(C(F)(F)F)s1)c1cccnc1 | 27.8% |
| Cc1nnc(NC(=O)c2ccccc2NC(=O)c2ccccc2)s1 | 33.7% |
| Cc1cc(-c2n[nH]c(=S)n2-c2ccccc2C)cs1 | -13.2% |
| COc1ccccc1NC(=O)COC(=O)/C=C/c1ccccc1[N+](=O)[O-] | 65.2% |
| CCN1C(=O)/C(=C/c2ccc(N3CCCC3)cc2)NC1=S | 52.1% |
| COC(=O)COc1ccc(/C=C2/NC(=O)N(CC(=O)OC)C2=O)cc1 | 9.12% |
| Cc1cc(C)n(-c2ccc(C(=O)Nc3cccc(S(=O)(=O)N4CCCC4)c3)cc2)n1 | -4.31% |
| C=CCn1c(SCC(=O)Nc2cc(C)cc(C)c2)nnc1-c1cnccn1 | -3.18% |
| CC[n+]1c(/C=C/Nc2ccccc2)oc2ccc(OC)cc21 | 35.5% |
| CC[n+]1c(/C=C/Nc2ccccc2)oc2ccccc21 | 67.7% |
| Cc1cc(=O)oc2c3c(cc(OCC(=O)NCc4cccnc4)c12)OC(C)(C)CC3 | 7.63% |
| CC(=O)OCCc1c2ccccc2c(CCCN(C)C)c2ccccc12 | 41.4% |
| Cc1onc(-c2c(Cl)cccc2Cl)c1COC(=O)c1ccc(Cl)cc1 | 16.1% |

| Compound | inhibition |
| --- | --- |
| Cc1onc(-c2c(Cl)cccc2Cl)c1C(=O)OCC(=O)c1ccccc1 | 15.6% |
| CCOC(=O)c1cn(C2CC2)c2c(F)c(F)c(F)cc2c1=O | -13% |
| Cc1c(-n2cc(C(=O)O)c(=O)c3cc(F)c(N4CCCC(O)C4)c(F)c32)c(=O)n(-c2ccccc2)n1C (configuration not stated) | 0.14% |
| CC1CCc2cc(F)cc3c(=O)c(C(=O)O)cn1c23 (configuration not stated) | 35.4% |
| COc1c(F)c(F)cc2c(=O)c(C(=O)O)cn(C3CC3)c12 | 4.5% |
| C=CCN(CC=C)C(=O)COC(=O)c1ccc(Sc2ncn[nH]2)c([N+](=O)[O-])c1 | 43.1% |
| Cc1ccc(-c2ccc(SCC(=O)N3CCc4ccccc43)nn2)cc1 | -0.83% |
| CC(=O)Nc1ccc(Nc2cc(C)nc3c(-c4ccc(Cl)cc4)c(C)nn23)cc1 | 2.43% |
| Cc1cc(NC2CCCC2)n2ncc(-c3ccccc3)c2n1 | 36.8% |
| CCCc1cc(N2CCCC2)n2nc(C)c(-c3ccccc3)c2n1 | 43.4% |
| CC(=O)Nc1ccc(Nc2cc(C(C)C)nc3c(-c4ccccc4)c(C)nn23)cc1 | 5.77% |
| Cc1cc(NCCCn2ccnc2)n2nc(C)c(-c3ccc(Cl)cc3)c2n1 | -1.28% |
| CCCc1cc(N2CCN(c3ccccn3)CC2)n2nc(C)c(-c3ccccc3)c2n1 | 2.63% |
| Cc1cc(NCc2ccccc2)n2ncc(-c3ccccc3)c2n1 | 14.7% |
| Cc1nn2c(NCCCn3ccnc3)cc(C(C)C)nc2c1-c1ccccc1 | 75.8% |
| Nc1cc(N2CCNCC2)c([N+](=O)[O-])cc1Cl | 6.14% |
| Cc1ccc(CNC(=O)C2CCCN(C(=O)N(C)C)C2)cc1 (configuration not stated) | -2.88% |
| C=CCN1C(=O)c2ccc(C(=O)OCC(=O)Nc3ccccc3OC)cc2C1=O | -2.33% |
| CC(=O)c1cc(CN2CCN(Cc3ccccc3)C(CCO)C2)cs1 (configuration not stated) | 1.86% |
| Cc1cc(C(=O)N(C)CC(=O)Nc2ccc(Cl)c(C(F)(F)F)c2)no1 | 6.97% |
| Cc1c(NC(=O)COC(=O)Cn2cc(C(F)(F)F)ccc2=O)cccc1[N+](=O)[O-] | -1.08% |
| Cc1cc(C)n2nc(SCC(=O)N(Cc3ccccc3)C3CCS(=O)(=O)C3)nc2n1 (configuration not stated) | -1.73% |
| Cc1cc(NCCC(C)C)n2nc(C)c(-c3ccccc3)c2n1 | 49.1% |
| Cc1cc(Nc2ccccc2)n2nc(C)c(-c3ccccc3)c2n1 | 15.2% |
